Data published in ChEMBL document CHEMBL3433997, “St. Jude Leishmania screening dataset” (2016).

Target: Solute carrier family 2, facilitated glucose transporter member 1 (Homo sapiens) (UniProt P11166)
Test: ST_JUDE_LEISH: Cytotoxicity at 2uM final concentration against transgenic Leishmania Mexicana promastigotes LmGLUT1 that are glucose transport deficient and complemented with the human glucose transporter GLUT1. Activity is measured by DNA content using SYBR green in vitro
Type: functional

Sequence of Solute carrier family 2, facilitated glucose transporter member 1 (Homo sapiens) (P11166 whole entry): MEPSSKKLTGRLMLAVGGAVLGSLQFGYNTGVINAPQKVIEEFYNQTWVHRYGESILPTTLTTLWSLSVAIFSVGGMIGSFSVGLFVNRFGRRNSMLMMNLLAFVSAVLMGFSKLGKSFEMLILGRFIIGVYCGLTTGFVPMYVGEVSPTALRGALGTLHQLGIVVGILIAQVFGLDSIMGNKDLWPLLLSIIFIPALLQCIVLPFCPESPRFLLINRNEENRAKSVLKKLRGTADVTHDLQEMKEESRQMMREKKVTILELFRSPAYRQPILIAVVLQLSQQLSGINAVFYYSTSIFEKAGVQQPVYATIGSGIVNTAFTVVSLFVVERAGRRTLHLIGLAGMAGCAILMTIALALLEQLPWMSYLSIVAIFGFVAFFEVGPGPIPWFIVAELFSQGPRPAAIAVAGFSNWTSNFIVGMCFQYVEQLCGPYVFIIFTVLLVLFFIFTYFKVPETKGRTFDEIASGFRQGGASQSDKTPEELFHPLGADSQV

Q: For `CC(C(=O)NC1CCN(c2ccnc(Nc3ccc(F)cc3)n2)C1)c1ccc(Cl)cc1` (stereo not given), which inhibition is on record?
A: 1.1%

Q: For `O=[N+]([O-])c1cccc(CNCC2CCN(Cc3ccc(O)cc3)CC2)c1`, which inhibition is on record?
A: 21.4%

Q: For `O=[N+]([O-])c1cccc(CNC2CCN(Cc3ccc(Cl)c(Cl)c3)CC2)c1`, which inhibition is on record?
A: 7.37%

Q: Which inhibition does the source give for `COc1ccc(CNCc2cccc(-c3ccc(-c4nc5cccc(C)c5[nH]4)cc3)c2)cc1` here?
A: 14%

Q: How did the inhibition turn out when `Cc1nc(Nc2ccc(C)c(Cl)c2)c2c(C)noc2n1` was run?
A: 5.28%

Q: Which inhibition does the source give for `Cc1ccnc(NC(c2cccc(Cl)c2Cl)c2ccc3cccnc3c2O)c1` (stereo not given) here?
A: 2.69%

Q: How did the inhibition turn out when `CCCCOP(=O)(OCCCC)C(=Cc1ccc(O)c2ccccc12)P(=O)(OCCCC)OCCCC` was run?
A: 5.02%

Q: `CCCCCC(=O)NCC(NCCCNc1cc(=O)c2ccccc2[nH]1)c1cc(Br)cc(Br)c1` (stereo not given) was tested. Which inhibition did it give?
A: 5.16%

Q: For `FC(F)(F)c1ccc2[nH]ccc(=NN=Cc3cccnc3)c2c1`, which inhibition is on record?
A: 1.46%

Q: How did the inhibition turn out when `CC(Cc1ccc(COc2ccc(CC(CO)NCCc3cccc(Cl)c3)cc2)cc1)NCCc1cccc(Cl)c1` (stereo not given) was run?
A: 51.7%

Q: For `O=C(N[C@@H](Cc1ccccc1)C(=O)NC1CCCCCC1)c1ccc(O)c(-c2cccc(C(F)(F)F)c2)c1`, which inhibition is on record?
A: 5.83%

Q: Which inhibition does the source give for `O=C(NC(c1ccc(Cl)cc1)c1ccc2cccnc2c1O)c1ccccc1` (stereo not given) here?
A: 0.27%

Q: For `CCCCNC(=O)c1cc(CNC2CCCCC2)ccc1-c1cccc(CNCc2ccc(-c3ccccc3)cc2)c1`, which inhibition is on record?
A: 5.94%

Q: `Cn1cccc1C(=O)C(=O)Nc1cccc(-c2ccc(-c3nc4cc(C(F)(F)F)ccc4[nH]3)cc2)c1` was tested. Which inhibition did it give?
A: 4%

Q: Which inhibition does the source give for `CC[C@H](NC(=O)c1c(CN2CCC(N3CCCCC3)CC2)c(-c2ccccc2)nc2cc(O)ccc12)c1ccccc1` here?
A: -0.16%

Q: Which inhibition does the source give for `CCOC(=O)c1ccc(NC(=O)Nc2ccc(-c3cccc(-c4nc5cc(F)ccc5[nH]4)c3)cc2)cc1` here?
A: 2.36%

Q: For `Cc1cccc2nc(-c3ccc(-c4cccc(CN5CCN(CCO)CC5)c4)cc3)[nH]c12`, which inhibition is on record?
A: 7.34%

Q: For `CCCCNC(=O)C(C)NC(=O)c1ccc(O)c(-c2ccc(Cl)c(Cl)c2)c1` (stereo not given), which inhibition is on record?
A: -0.19%

Q: `CCCCCN1CCCN(Cc2cccc(NC(=O)c3ccc4ccccc4c3)c2)CC1` was tested. Which inhibition did it give?
A: 4.56%

Q: For `CN(c1ccc(NC(=O)c2ccc(F)cc2)cc1)C1CCN(Cc2cccc(F)c2)C1` (stereo not given), which inhibition is on record?
A: 1.66%

Q: Which inhibition does the source give for `COc1ccc2nccc([C@@H](O)CN3CCC(NCc4nc5ccccc5[nH]4)CC3)c2c1` here?
A: 1.84%

Q: For `Cc1cc2nc(-c3ccc(C(=O)NCCCc4ccccc4)cc3)[nH]c2cc1C`, which inhibition is on record?
A: 9.41%

Q: `NS(=O)(=O)c1cccc(Br)c1` was tested. Which inhibition did it give?
A: 2.38%

Q: `CCNc1cc(C(=O)N[C@@H](Cc2ccccc2)[C@H](O)CNC(C)C)cc(N2CC(c3ccccc3)CCS2(=O)=O)c1` (stereo not given in full) was tested. Which inhibition did it give?
A: 2.23%

Q: With `COc1ccc(F)cc1-c1ccc(C(=O)N2CCCN(c3ccc(C#N)cn3)CC2)cc1` as the molecule, how does the inhibition read?
A: 0.86%

Q: `CCC[C@@H]([C@@H](CC(C)C)C(=O)N[C@@H](CCCNc1nccc(C(F)(F)F)n1)C(=O)Nc1nccs1)N(O)C=O` was tested. Which inhibition did it give?
A: 3.82%

Q: Which inhibition does the source give for `CCOc1cc(C(=O)NC2CCN(Cc3ccccc3)CC2)ccc1-c1nc2cc(Cl)c(F)cc2[nH]1` here?
A: 3.61%

Q: How did the inhibition turn out when `COc1cccc(CN2CCC(C(=O)Nc3ccc(-c4nc5ccccc5[nH]4)cc3)CC2)c1` was run?
A: 23.8%

Q: How did the inhibition turn out when `ON=C1CCc2cc(-c3[nH]c(-c4cccc(OCCNCc5ccc(F)cc5)c4)nc3-c3ccncc3)ccc21` was run?
A: 16.7%

Q: With `Cc1ccc(-c2nc(N3CCN(C(=O)c4ccco4)CC3)c3ccc(Cl)cc3n2)cc1` as the molecule, how does the inhibition read?
A: 1.17%

Q: Which inhibition does the source give for `CCOC(=O)c1c(C)noc1Nc1cccc(C)c1C` here?
A: -3.16%

Q: How did the inhibition turn out when `COc1cc(NC(=O)CCCCCCCN2CCN(C)CC2)c2ncccc2c1` was run?
A: 5.39%

Q: `O=C(/C=C/c1ccc(Cl)c(Cl)c1)NCCCCCN1CCCC(CNC(=O)Nc2ccc(C(F)(F)F)cc2)C1` (stereo not given) was tested. Which inhibition did it give?
A: 4.18%

Q: How did the inhibition turn out when `O=C(Nc1ccc(Br)cc1)N(CCN1CCOCC1)CC(O)COc1ccc(Cl)c(F)c1` (stereo not given) was run?
A: -0.94%

Q: For `COc1cc(NC(=O)c2sc(-c3ccc(Cl)cc3)cc2NC(=O)CN2CCCC2)ccc1OCCN1CCCC1`, which inhibition is on record?
A: 5.97%

Q: Which inhibition does the source give for `COc1ccc(-c2cncc3ccc(C(=O)NCc4ccncc4)nc23)cc1` here?
A: 6.53%

Q: For `CC(C)n1ncc2c(C(=O)N3CCCc4ccccc43)cc(-c3ccccc3)nc21`, which inhibition is on record?
A: 4.46%

Q: How did the inhibition turn out when `CC(C)n1c(C2CCN(CC3CCN(C(=O)/C=C/c4ccc(Cl)c(Cl)c4)CC3)CC2)nc2ccccc21` was run?
A: 0.12%

Q: How did the inhibition turn out when `C[C@H](Nc1nc(C(Oc2ccccc2)c2ccccc2)nc2[nH]ncc12)c1ccccc1` (stereo not given in full) was run?
A: 3.69%

Q: For `CCCc1cc(C(=O)N[C@@H](Cc2ccccc2)[C@H](O)CNC(C)C)c(F)c(N2CCCC2=O)c1`, which inhibition is on record?
A: -2.2%

Target: Hexose transporter 1 (Plasmodium falciparum) (UniProt O97467)
Test: ST_JUDE_LEISH: Cytotoxicity at 2uM final concentration against transgenic Leishmania Mexicana promastigotes LmPfHT that are glucose transport deficient and complemented with the Plasmodium falciparum hexose transporter. Activity is measured by DNA content using SYBR green in vitro
Type: functional

Q: `CC(C(=O)NC1CCN(c2ccnc(Nc3ccc(F)cc3)n2)C1)c1ccc(Cl)cc1` (stereo not given) was tested. Which inhibition did it give?
A: 0.7%

Q: For `O=[N+]([O-])c1cccc(CNCC2CCN(Cc3ccc(O)cc3)CC2)c1`, which inhibition is on record?
A: 5.62%

Q: How did the inhibition turn out when `O=[N+]([O-])c1cccc(CNC2CCN(Cc3ccc(Cl)c(Cl)c3)CC2)c1` was run?
A: 4.47%

Q: With `COc1ccc(CNCc2cccc(-c3ccc(-c4nc5cccc(C)c5[nH]4)cc3)c2)cc1` as the molecule, how does the inhibition read?
A: 9.73%

Q: Which inhibition does the source give for `Cc1nc(Nc2ccc(C)c(Cl)c2)c2c(C)noc2n1` here?
A: 4.91%

Q: `Cc1ccnc(NC(c2cccc(Cl)c2Cl)c2ccc3cccnc3c2O)c1` (stereo not given) was tested. Which inhibition did it give?
A: 5.15%

Q: With `CCCCOP(=O)(OCCCC)C(=Cc1ccc(O)c2ccccc12)P(=O)(OCCCC)OCCCC` as the molecule, how does the inhibition read?
A: 4.67%

Q: For `CCCCCC(=O)NCC(NCCCNc1cc(=O)c2ccccc2[nH]1)c1cc(Br)cc(Br)c1` (stereo not given), which inhibition is on record?
A: 2.44%

Q: How did the inhibition turn out when `FC(F)(F)c1ccc2[nH]ccc(=NN=Cc3cccnc3)c2c1` was run?
A: 1.75%

Q: For `CC(Cc1ccc(COc2ccc(CC(CO)NCCc3cccc(Cl)c3)cc2)cc1)NCCc1cccc(Cl)c1` (stereo not given), which inhibition is on record?
A: 38.4%

Q: With `O=C(N[C@@H](Cc1ccccc1)C(=O)NC1CCCCCC1)c1ccc(O)c(-c2cccc(C(F)(F)F)c2)c1` as the molecule, how does the inhibition read?
A: 4.69%

Q: With `O=C(NC(c1ccc(Cl)cc1)c1ccc2cccnc2c1O)c1ccccc1` (stereo not given) as the molecule, how does the inhibition read?
A: -0.02%

Q: With `CCCCNC(=O)c1cc(CNC2CCCCC2)ccc1-c1cccc(CNCc2ccc(-c3ccccc3)cc2)c1` as the molecule, how does the inhibition read?
A: 5.46%

Q: For `Cn1cccc1C(=O)C(=O)Nc1cccc(-c2ccc(-c3nc4cc(C(F)(F)F)ccc4[nH]3)cc2)c1`, which inhibition is on record?
A: 2.42%

Q: With `CC[C@H](NC(=O)c1c(CN2CCC(N3CCCCC3)CC2)c(-c2ccccc2)nc2cc(O)ccc12)c1ccccc1` as the molecule, how does the inhibition read?
A: -0.44%

Q: How did the inhibition turn out when `CCOC(=O)c1ccc(NC(=O)Nc2ccc(-c3cccc(-c4nc5cc(F)ccc5[nH]4)c3)cc2)cc1` was run?
A: 2.86%

Q: For `Cc1cccc2nc(-c3ccc(-c4cccc(CN5CCN(CCO)CC5)c4)cc3)[nH]c12`, which inhibition is on record?
A: 4.65%

Q: For `CCCCNC(=O)C(C)NC(=O)c1ccc(O)c(-c2ccc(Cl)c(Cl)c2)c1` (stereo not given), which inhibition is on record?
A: -0.53%

Q: Which inhibition does the source give for `CCCCCN1CCCN(Cc2cccc(NC(=O)c3ccc4ccccc4c3)c2)CC1` here?
A: 4.49%

Q: For `CN(c1ccc(NC(=O)c2ccc(F)cc2)cc1)C1CCN(Cc2cccc(F)c2)C1` (stereo not given), which inhibition is on record?
A: -0.15%

Q: How did the inhibition turn out when `COc1ccc2nccc([C@@H](O)CN3CCC(NCc4nc5ccccc5[nH]4)CC3)c2c1` was run?
A: -0.18%

Q: `Cc1cc2nc(-c3ccc(C(=O)NCCCc4ccccc4)cc3)[nH]c2cc1C` was tested. Which inhibition did it give?
A: 9.39%

Q: Which inhibition does the source give for `NS(=O)(=O)c1cccc(Br)c1` here?
A: 0.12%

Q: For `CCNc1cc(C(=O)N[C@@H](Cc2ccccc2)[C@H](O)CNC(C)C)cc(N2CC(c3ccccc3)CCS2(=O)=O)c1` (stereo not given in full), which inhibition is on record?
A: 2.11%

Q: With `COc1ccc(F)cc1-c1ccc(C(=O)N2CCCN(c3ccc(C#N)cn3)CC2)cc1` as the molecule, how does the inhibition read?
A: 0.21%

Q: With `CCC[C@@H]([C@@H](CC(C)C)C(=O)N[C@@H](CCCNc1nccc(C(F)(F)F)n1)C(=O)Nc1nccs1)N(O)C=O` as the molecule, how does the inhibition read?
A: 4.8%

Q: How did the inhibition turn out when `CCOc1cc(C(=O)NC2CCN(Cc3ccccc3)CC2)ccc1-c1nc2cc(Cl)c(F)cc2[nH]1` was run?
A: 2.49%

Q: Which inhibition does the source give for `COc1cccc(CN2CCC(C(=O)Nc3ccc(-c4nc5ccccc5[nH]4)cc3)CC2)c1` here?
A: 32.9%

Q: Which inhibition does the source give for `ON=C1CCc2cc(-c3[nH]c(-c4cccc(OCCNCc5ccc(F)cc5)c4)nc3-c3ccncc3)ccc21` here?
A: 9.15%

Q: `Cc1ccc(-c2nc(N3CCN(C(=O)c4ccco4)CC3)c3ccc(Cl)cc3n2)cc1` was tested. Which inhibition did it give?
A: 2.21%

Q: Which inhibition does the source give for `CCOC(=O)c1c(C)noc1Nc1cccc(C)c1C` here?
A: -1.56%

Q: How did the inhibition turn out when `COc1cc(NC(=O)CCCCCCCN2CCN(C)CC2)c2ncccc2c1` was run?
A: 3.78%

Q: `O=C(/C=C/c1ccc(Cl)c(Cl)c1)NCCCCCN1CCCC(CNC(=O)Nc2ccc(C(F)(F)F)cc2)C1` (stereo not given) was tested. Which inhibition did it give?
A: 3.11%

Q: Which inhibition does the source give for `O=C(Nc1ccc(Br)cc1)N(CCN1CCOCC1)CC(O)COc1ccc(Cl)c(F)c1` (stereo not given) here?
A: -1.53%

Q: `COc1cc(NC(=O)c2sc(-c3ccc(Cl)cc3)cc2NC(=O)CN2CCCC2)ccc1OCCN1CCCC1` was tested. Which inhibition did it give?
A: 9.91%

Q: For `COc1ccc(-c2cncc3ccc(C(=O)NCc4ccncc4)nc23)cc1`, which inhibition is on record?
A: 4.27%

Q: `CC(C)n1ncc2c(C(=O)N3CCCc4ccccc43)cc(-c3ccccc3)nc21` was tested. Which inhibition did it give?
A: 2.95%

Q: How did the inhibition turn out when `CC(C)n1c(C2CCN(CC3CCN(C(=O)/C=C/c4ccc(Cl)c(Cl)c4)CC3)CC2)nc2ccccc21` was run?
A: -1.72%

Q: `C[C@H](Nc1nc(C(Oc2ccccc2)c2ccccc2)nc2[nH]ncc12)c1ccccc1` (stereo not given in full) was tested. Which inhibition did it give?
A: 1.72%

Q: Which inhibition does the source give for `CCCc1cc(C(=O)N[C@@H](Cc2ccccc2)[C@H](O)CNC(C)C)c(F)c(N2CCCC2=O)c1` here?
A: -0.79%
